A3A deaminase: blocks human APOBEC3A ssDNA deamination. 330,000 tested, 0.41% active. P31941. recombinant A3A, FAM/TAMRA ssDNA deamination fluorescence. inhibition, % at 20 µM;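 active means at least 40% inhibition at 20 µM here, with at most 30% in a related deaminase screen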;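 further: plate controls were A3A with DMSO for no effect and wells lacking A3A enzyme for full effect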
A3G deaminase: blocks human APOBEC3G single-stranded DNA deamination; Q9HC16; recombinant A3G, ssDNA deamination FAM/TAMRA fluorescence; inhibition, % at 20 µM; 330,000 tested, 0.28% active; AID 493012;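 active means inhibition of at least 40% at 20 µM, with no more than 30% in the related APOBEC3A deaminase screen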;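 further: plate controls were DMSO wells with A3G for no effect and wells lacking A3G enzyme for full effect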
GRK2 inh: human GRK2 inhibition via aptamer displacement. P25098. bead flow cytometry, FAM-aptamer displacement from GRK2. inhibition of aptamer binding, % at 10 µM. 330,000 tested, 0.59% active;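 active means inhibition of aptamer binding above 40%, roughly 3 SD of noise, on plates passing a quality check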;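 further: median bead fluorescence of bound FAM aptamer so fluorescent compounds give negative values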
Target sequence (P25098 whole entry, looked up): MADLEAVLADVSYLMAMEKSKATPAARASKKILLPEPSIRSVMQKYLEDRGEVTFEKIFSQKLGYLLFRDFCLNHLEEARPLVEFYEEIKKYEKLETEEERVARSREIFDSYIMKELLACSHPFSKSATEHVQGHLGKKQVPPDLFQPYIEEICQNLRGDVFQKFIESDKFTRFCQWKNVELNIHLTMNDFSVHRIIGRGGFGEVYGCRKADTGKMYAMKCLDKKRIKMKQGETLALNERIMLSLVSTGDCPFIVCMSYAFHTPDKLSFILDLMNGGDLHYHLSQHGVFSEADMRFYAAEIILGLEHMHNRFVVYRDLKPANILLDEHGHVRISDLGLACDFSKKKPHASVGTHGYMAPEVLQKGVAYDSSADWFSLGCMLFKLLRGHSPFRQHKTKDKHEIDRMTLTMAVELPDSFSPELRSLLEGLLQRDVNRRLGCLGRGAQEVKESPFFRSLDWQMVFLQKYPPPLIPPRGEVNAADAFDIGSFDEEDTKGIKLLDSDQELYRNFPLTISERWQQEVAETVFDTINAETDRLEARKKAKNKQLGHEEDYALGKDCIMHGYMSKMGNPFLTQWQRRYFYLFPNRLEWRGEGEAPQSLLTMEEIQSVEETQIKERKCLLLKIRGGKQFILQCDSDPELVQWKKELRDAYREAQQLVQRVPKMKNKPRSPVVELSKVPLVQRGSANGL
VLA-4 inh: inhibition in a human VLA-4 binding assay. AID 2557. VLA-4 expressing cells, ligand binding flow cytometry. 330,000 tested, 0.2% active. P13612. inhibition, % (about 7 µM as worked out from the volumes in the protocol); in the data active means inhibition above about 50%
GRK2 CP1: human GRK2 inhibition confirmation, cherry pick 1. aptamer displacement, % at 10 µM. shares compounds with GRK2 inh. 2,000 tested, 4% active. AID 504451. bead-bound GRK2, FAM-aptamer displacement, flow cytometry;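 active means aptamer displacement above 40%, near three times the noise of non-fluorescent compounds, on plates passing quality checks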;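 further: negative values mostly reflect intrinsic compound fluorescence rather than true enhancement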
Aptamer quench SP: counter-screen for GRK2 aptamer inhibitors: fluorescent aptamer quenchers. shares compounds with GRK2 inh. Carboxyfluorescein RNA aptamer on beads, flow cytometry quenching; active compounds read low. fluorescence response (% of DMSO), % at 10 µM. 2,000 tested, under 10 active;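 active means compounds that quench the bead-bound fluorescent RNA probe, cutting fluorescence to under half of the solvent control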;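 further: counterscreen run without GRK2 so only probe quenching by compound is measured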
GRK2 CP2: confirmation of human GRK2 inhibitors binding RNA aptamer site | bead-bound GRK2, FAM-aptamer displacement, flow cytometry | shares compounds with GRK2 inh | AID 504782 | inhibition of aptamer binding, % at 10 µM | 360 tested, under 10 active;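 active means inhibition of aptamer binding above 40%, about triple the noise seen with nonglowing compounds, on plates passing quality control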;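 further: negative values mostly come from compounds that fluoresce themselves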
FAM quench CP2: aptamer fluorescence quenching in GRK2 counter-screen; shares compounds with GRK2 inh; carboxyfluorescein RNA aptamer beads, flow cytometry quenching; active compounds read low; fluorescence response vs DMSO, % at 10 µM; 360 tested, under 10 active; AID 588494;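 active means response vs DMSO under 50%, meaning signal dropped by over half, treated as fluorescence quencher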;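 further: labelled aptamer on streptavidin beads without GRK2 as a quench counter-screen; 100% = bead fluorescence of DMSO wells and lower means quenching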
Starred values were filed as active, the others as inactive; . = no result shown. This is a sample that favours compounds with a hit; in the whole collection about 1.4% have one here.

SMILES | A3A deaminase | A3G deaminase | GRK2 inh | VLA-4 inh | GRK2 CP1 | Aptamer quench SP | others
O=[N+]([O-])c1ccc2c(c1)nnn2-c1ccccc1 | -1.1 | -2.3 | 2.0 | -2.4 | . | .
COc1cccc(C(=O)Nc2cccc(-c3ccc(N4CCOCC4)nn3)c2)c1OC | -4.7 | -10.8 | 0.0 | 4.7 | 0.1 | 103.7
C=CCOc1ccc(-c2nc3c(c(=O)[nH]c(=O)n3CCC)n2CCCC)cc1 | 3.0 | -4.0 | 2.0 | -7.7 | . | .
COc1ccc(NC(=O)CCCCCN2C(=O)[C@@H]3Cc4ccccc4CN3C2=O)cc1Cl | 0.1 | 1.2 | 0.0 | 16.5 | -0.2 | 99.0
CCOC(=O)c1sc(=S)n(C)c1NC(=O)c1ccccc1 | -5.2 | 37.3 | 1.0 | -7.0 | . | .
Cc1ccc(NS(=O)(=O)c2cccc(C(=O)N3CCCCCCC3)c2)cc1 | -3.3 | -5.8 | 0.0 | -5.0 | . | .
Cc1ccc(C(=O)N/N=C/c2cc(Br)ccc2O)cn1 | -0.7 | -5.4 | 73.0* | -0.9 | -0.9 | 93.2
O=C(O)c1ccccc1Nc1cccc(OCc2ccc3ccccc3n2)c1 | 1.6 | 0.1 | 0.0 | 3.3 | 6.1 | 90.0
COc1ccc(N2CCN(c3nc4ccccn4c(=O)c3/C=C(\C#N)S(=O)(=O)c3ccccc3)CC2)cc1 | -6.3 | -5.0 | 0.0 | -5.7 | . | .
O=C(Nc1cccc(Cl)c1)c1cnc[nH]1 | -2.9 | -10.5 | 58.0* | 8.0 | 3.5 | 92.2
Cc1ccccc1Cn1nc(C)c(NC(=O)c2cc3n(n2)C(C(F)F)CC(C(F)F)N3)c1C (stereo not drawn) | -3.4 | -4.2 | 98.0* | 12.5 | 0.0 | 100.1
O=c1ccn(Cc2ccccc2)cc1 | 0.4 | -6.3 | . | . | . | .
CC(=O)Nc1ccc(N2C(=O)CC(N3CCSCC3)C2=O)cc1 (stereo not drawn) | -3.1 | -6.0 | 0.0 | -7.2 | . | .
CCc1c(C(=O)NC2CCCC2)csc1C | 8.6 | 2.2 | 97.0* | 7.6 | -4.2 | 95.4
C#CCOCCOCCOCCNc1nc(N2CCOCC2)nc(N2CCN(C(=O)CCCCCCCCCCNC(=O)[C@@H]([C@H](C)O)n3cc(C)nn3)CC2)n1 | -0.2 | -7.4 | 3.0 | 5.6 | . | .
CC(NS(=O)(=O)c1ccc(Br)cc1)C(=O)NC1CCCCCC1 (stereo not drawn) | -0.9 | -3.7 | 2.0 | 24.6 | . | .
N[C@@H](C(=O)N[C@@H]1C(=O)N2C(C(=O)O)=C(Cl)CS[C@H]12)c1ccccc1 | -1.3 | -2.1 | 0.0 | 13.8 | . | .
Cc1cc(C)n2cnnc2n1 | 1.1 | 4.1 | 2.0 | -4.7 | . | .
C[C@@H](CN1C2=NC[C@H](Cc3ccccc3)N2C[C@H]1Cc1ccc(O)cc1)NC(=O)CCC1CCCCC1 | -5.3 | -10.2 | 0.0 | 16.1 | . | .
O=C(Nc1ccc2oc(-c3ccncc3)nc2c1)c1ccc2c(c1)OCO2 | 12.5 | 3.5 | 8.0 | -5.8 | . | .
N#C/C(=C\c1c(N2CCC(C(N)=O)CC2)nc2ccccn2c1=O)S(=O)(=O)c1ccc(Cl)cc1 | -5.9 | -0.7 | 41.0* | -2.1 | -0.9 | 99.3
CCOC(=O)c1c(C)[nH]c(C)c1C(=O)COC(=O)[C@@H]1CCCN1S(=O)(=O)c1ccc(Cl)cc1 | 12.2 | -1.3 | 2.0 | -5.2 | . | .
Cc1ccccc1Cn1ccc(NC(=O)c2cnn3c(C(F)(F)F)cc(-c4ccco4)nc23)n1 | -3.9 | -4.2 | 31.0 | 9.1 | 1.7 | 90.4
COC(=O)c1[nH]c2cc(C)ccc2c1NC(=O)CN1CCN(c2ccccc2OC)CC1 | 2.0 | 2.1 | 1.0 | 5.3 | . | .
CCc1ccc2nc3c(c(C(=O)O)c2c1)CCC3 | 6.7 | 2.0 | 13.0 | -0.3 | . | . | GRK2 CP2=12.7;FAM quench CP2=101.0
SMILES | A3A deaminase | A3G deaminase | GRK2 inh | VLA-4 inh | GRK2 CP1 | Aptamer quench SP | others
O=C(CN1C(=O)NC2(CCCCC2)C1=O)Nc1ccc(F)cc1 | 2.6 | 2.6 | 2.0 | 4.4 | . | .
CCCCCC(=O)Nc1ccc(N2CCOCC2)c(S(=O)(=O)Nc2ccc(OC)cc2)c1 | 12.8 | -8.9 | 82.0* | 25.6 | -19.1 | 94.4
N#CC1=C(S)N(c2ccccc2)C(c2ccco2)NC1=O (stereo not drawn) | -1.1 | -6.3 | 74.0* | -17.2 | 0.8 | 100.6
Cc1ccc(OCCCOc2cccc3cccnc23)cc1C | -3.2 | -7.2 | 2.0 | -0.3 | . | .
N#Cc1ccccc1NC(=O)c1ccc2c(c1)OCCO2 | -1.3 | -8.3 | 0.0 | 15.6 | . | .
CCCCN(C(=O)c1cc(=O)[nH]c2ccccc12)c1c(N)n(CCC)c(=O)[nH]c1=O | 13.3 | 3.3 | 1.0 | -1.9 | . | .
COc1ccc(S(=O)(=O)N2CCCCC2)cc1NC(=O)c1ccc(N2CCCC2=O)cc1 | 0.5 | -0.4 | 79.0* | 8.2 | 1.2 | 101.0
NS(=O)(=O)c1ccc(CCNC(=S)Nc2ccc(F)cc2)cc1 | -0.9 | -1.6 | 2.0 | 0.5 | . | .
CC(C)C[C@H](NC(=O)OC(C)(C)C)C(=O)N1CCC(C(=O)O)CC1 | 0.4 | -4.1 | 65.0* | -2.3 | 0.0 | 101.2
CCn1c(=S)sc2c(=O)n(CC(=O)Nc3ccccc3C(F)(F)F)c(C)nc21 | 3.6 | 6.8 | 59.0* | 9.0 | -11.8 | 97.5
CCCCNc1ccc(S(N)(=O)=O)cc1[N+](=O)[O-] | 1.5 | -2.2 | 5.0 | 12.1 | . | .
O=C(COC(=O)Cc1ccc(-c2ccccc2)cc1)NCc1ccccc1 | -1.3 | -8.2 | 0.0 | 4.3 | -2.9 | 79.4
CCN(CC)c1ccc(NC(=O)c2ccc(S(=O)(=O)N3CCOCC3)cc2)cc1 | -5.2 | -7.6 | 3.0 | -365.7 | . | .
CN(CC(=O)Nc1ccccc1Cl)C(=O)Cn1cc(C(F)(F)F)cc(Cl)c1=O | 20.5 | -6.3 | 0.0 | 7.3 | . | .
CCOc1ccccc1NC(=O)CCS(=O)(=O)c1ccc2c(c1)CCN2C(C)=O | 3.0 | -2.8 | 6.0 | -4.6 | . | . | GRK2 CP2=-8.3;FAM quench CP2=101.0
CC(C)CCNC(=O)CN(CCCN1CCOCC1)C(=O)Cn1nnc(-c2ccc(F)cc2)n1 | 9.5 | -7.8 | 0.0 | -13.6 | . | .
CN(Cc1ccccc1)C(=O)c1[nH]cnc1C(=O)Nc1cccc(Cl)c1 | -6.0 | -10.2 | 0.0 | 12.5 | 0.8 | 102.0
CC(C)N(CCn1c(SCC(=O)Nc2cccnc2Cl)nc2ccccc2c1=O)C(C)C | 1.2 | -1.9 | 42.0* | 35.7 | . | . | GRK2 CP2=-8.5;FAM quench CP2=99.0
S=C(NCCc1ccccc1)N1CCc2ccccc2C1 | -1.7 | -1.1 | 95.0* | -8.3 | -7.6 | 100.3
COc1ccc(CCNS(=O)(=O)c2ccc3c(c2)CCCC3)cc1OC | 2.9 | 0.1 | 42.0* | -13.3 | . | . | GRK2 CP2=18.2;FAM quench CP2=101.0
CC(CC(=O)Nc1ccc(F)cc1)S(=O)(=O)c1ccc2c(c1)NC(=O)CO2 (stereo not drawn) | 0.5 | 1.8 | 4.0 | -9.6 | . | .
N[C@@H](Cc1ccccc1)c1nnc2sc(SCc3ccccc3)nn12 | -0.5 | -2.4 | 55.0* | 10.6 | -12.8 | 127.1
Cc1nnc(SCC(=O)Nc2ncc3c(n2)CCCC3=O)s1 | -4.5 | -9.9 | 1.0 | 12.2 | . | .
CCCN1CCN(C(=O)C2CCN(S(=O)(=O)c3c(C)noc3/C=C/c3ccc(C)cc3)CC2)CC1 | -2.0 | -0.7 | 77.0* | 7.8 | -3.8 | 105.5
